Rows were chosen to be rich in hits. Some 1.8% of all compounds tested hit in one or more screens of this group.
TRPML1 blocker = qHTS for Inhibitors of the Human Mucolipin Transient Receptor Potential 1 (TRPML1). 0.02% of 390,000 active. Mucolipin-1 (Homo sapiens), Q9GZU1. AID 624415, 2012. TRPML1-inducible cells, Ca2+ dye fluorescence, FDSS; hits give low values; inhibition of EC80 agonist-evoked calcium signal. activity change, negative = inhibition, % (no concentration beside the values); in the data active = activity change below about -50%; inconclusive = between about -30% and that limit;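 note: stimulus is agonist 54-4 at its EC80 concentration; % is set by controls: 0 for no effect and ±100 for the full control effect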
Target sequence (Q9GZU1 whole entry, looked up): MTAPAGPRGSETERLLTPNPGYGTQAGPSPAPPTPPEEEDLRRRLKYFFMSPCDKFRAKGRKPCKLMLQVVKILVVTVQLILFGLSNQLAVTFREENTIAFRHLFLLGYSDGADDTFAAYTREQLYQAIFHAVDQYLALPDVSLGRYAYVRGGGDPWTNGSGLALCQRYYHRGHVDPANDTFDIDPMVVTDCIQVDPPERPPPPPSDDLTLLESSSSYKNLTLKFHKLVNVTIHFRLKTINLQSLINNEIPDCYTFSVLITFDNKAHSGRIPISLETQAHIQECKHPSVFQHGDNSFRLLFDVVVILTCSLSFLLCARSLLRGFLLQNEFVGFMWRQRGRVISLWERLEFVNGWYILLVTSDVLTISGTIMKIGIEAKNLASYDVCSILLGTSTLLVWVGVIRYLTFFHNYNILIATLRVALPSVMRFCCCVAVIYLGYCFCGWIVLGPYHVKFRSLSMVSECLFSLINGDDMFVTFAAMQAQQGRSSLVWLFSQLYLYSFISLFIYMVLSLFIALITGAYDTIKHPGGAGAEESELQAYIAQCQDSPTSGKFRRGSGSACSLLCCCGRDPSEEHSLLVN
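TRPML1-DL cells, Tet-induced overnight (~16 h, 37 °C) at 1,500 cells/well, were loaded with Ca8 no-wash dye plus quencher for 45-90 min at room temperature. Compounds were pinned during FDSS kinetic reading; agonist 54-4 at EC80 (4 uM final) then added.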
GLP1R ag = qHTS of GLP-1 Receptor Agonists; 0.007% of 380,000 active; HEK293 GLP-1R CRE-luciferase, luminescence, 4-6 h; cells express a hypersensitive GLP-1R form; Glucagon-like peptide 1 receptor (Homo sapiens), P43220; Potency, µM (highest dose often 45.6 µM), for the others: top-dose activation, usual class: activators; note: potency is the fitted concentration of half-maximal effect; % of control where 0% means no effect
GLP1R inv ag = qHTS of GLP-1 Receptor Inverse Agonists (Inhibition Mode). HEK293 GLP-1R CRE-luciferase, luminescence, 24 h; GLP-1R form is constitutively active. 1.6% of 410,000 active. Potency, µM (series often up to 38.3 µM), for the others: at the highest dose activity change, negative = inhibition, hits mostly inhibitors. AID 624417, 2012. Glucagon-like peptide 1 receptor (Homo sapiens), P43220; note: potency is the fitted concentration of half-maximal effect; % is set by controls: 0 for no effect and ±100 for the full control effect; nearly all actives have a fitted effect of over 55% in size
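Seeding at 200 cells/uL, 12 h culture, 24 hr compound treatment, then luciferase reagent and a luminescence read; cells are HEK293 stably expressing a constitutively active GLP-1R plus cAMP-responsive luciferase.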
HEK293 tox = qHTS of GLP-1 Receptor Inverse Agonists: Cytotox Screen. HEK293 cAMP-luciferase reporter cells, luminescence, 24 h. 0.13% of 410,000 active. Potency, µM (highest dose often 38.3 µM), without a hit: top-dose activity change, negative = inhibition, usual class: inhibitors;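 note: loss of luciferase light is scored as toxicity; potency is the fitted concentration of half-maximal effect; % is set by controls: 0 for no effect and ±100 for the full control effect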
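A 23 nL compound transfer followed 12 hours of cell culture at 37 deg C; exposure then lasted 24 hr. Luciferase assay detection reagent was dispensed and plates read for luminescence after a 12 min room-temperature wait.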
TRPML1 agonist = qHTS for Agonists of the Human Mucolipin Transient Receptor Potential 1 (TRPML1); TRPML1-expressing cells, Ca2+ dye fluorescence, FDSS; 0.12% of 410,000 active; activation, % (concentration not given with the values); Mucolipin-1 (Homo sapiens), Q9GZU1; in the data active = activation above about 50%; inconclusive = mostly about 30% to 49%; note: 0% is about no effect
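Tet-induced TRPML1-DL cells, 1,500 per well, cultured overnight, were loaded with a no-wash Ca2+ dye for 45–90 min. Calcium fluorescence was recorded on the FDSS for 110 s after compound addition, before the EC80 agonist (4 uM 54-4) was added.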
Starred values were filed as active, the others as inactive; ? = inconclusive; / = no result shown; [ ] = dose if it differs, or a comment. Unless noted, calls come from the whole dose curve; as a rule, active = well fitted curve in the direction sought with a large enough effect; inconclusive = small, poorly fitted or top-dose-only effect, or another doubt; inactive = no such curve, though single readings can be large; an effect the other way counts as inactive or inconclusive.

SMILES | TRPML1 blocker | GLP1R ag | GLP1R inv ag | HEK293 tox | TRPML1 agonist
CCOc1ccc(NC(=O)CN2CCSc3ccc(S(=O)(=O)N4CCCC4)cc32)cc1 | 4.5 | -5.1% | ? | -12.9% | 1.3
Cc1ccc(NC(=O)C(c2ccccc2)N(C)C)cc1Cl (configuration not stated) | 0.9 | 3.7% | 5.01µM* | -10.5% | 0.0
CCC(Cc1c(I)cc(I)c(O)c1I)C(=O)O (configuration not stated) | / | 14.4% | / | / | /
COc1ccc(-c2cc(C)no2)cc1S(=O)(=O)NC1CCC(C)CC1 (configuration not stated) | 56.2 | / | -18.7% | 1.9% | 1.0
Cc1ccc(C)c(CN2C(=O)c3ccccc3S(=O)(=O)c3ccc(C(=O)N4CCN(c5ccccn5)CC4)cc32)c1 | 9.7 | / | -29.8% | 13.4% | 1.9
CCCN(CCC)c1nc(-c2ccccn2)nc2ccccc12 | 30.0 | 18.3% | 3.55µM* | ? | 2.7
Oc1ccccc1CNc1cnc2ccccc2c1 | -14.0 | 7.6% | 0.0% | -30.9% | 0.1
C[n+]1ccnc2cc(Cl)ccc21 | / | / | / | / | 4.8
O=[N+]([O-])c1cnc(Sc2ccncn2)s1 | -16.2 | -6.6% | ? | 2.82µM* | 0.2
Cc1[nH]nc2ncc(C(=O)c3ccccc3O)cc12 | 23.7 | -11.0% | 10µM* | -5.2% | 3.2
CCOc1ccccc1OCC(=O)Nc1cccc(S(=O)(=O)N2CCCCCC2)c1 | 62.8 | 1.9% | ? | 3.0% | 3.0
Cc1ccc(C)c(C(=O)OCC(=O)Nc2cccc(S(=O)(=O)N3CCCCC3)c2)c1 | 2.3 | -1.4% | 1.41µM* | -4.4% | 2.2
COc1ccc(OCCn2c(CCNC(=O)C3CCCCC3)nc3ccccc32)cc1 | / | / | / | / | -0.8
COc1ccc(C(C)C)cc1S(=O)(=O)NCCc1c(C)[nH]c2ccc(C)cc12 | -8.2 | / | 11.2µM* | 2.1% | 2.4
CCn1c(C(=O)NCc2ccccc2C)cc2oc3ccccc3c21 | 45.1 | / | 5.01µM* | 1.0% | 2.7
COc1ccc(N2C[C@H](CSC)[C@@H](CC(=O)Nc3ccc(Br)cc3)C2=O)cc1 | / | 3.7% | ? | -11.4% | /
CCCCCCc1ccc(N2C[C@H](CCCCC)[C@@H](CC(=O)NCc3ccc(OC)cc3)C2=O)cc1 | -4.2 | -4.1% | ? | 6.2% | -0.2
CCc1ccc(C(C)NC(=O)C2(C)CC2(Br)Br)cc1 (configuration not stated) | -2.4 | -8.3% | 10µM* | -7.2% | -0.6
O=C(CC1C(=O)N(c2ccccc2)C(=S)N1c1ccccc1)c1ccccc1 (configuration not stated) | 0.2 | -8.5% | ? | 6.8% | 2.4
Cc1ccc(N2CC(NC(=O)c3ccc(S(=O)(=O)N4CCCC4)cc3)CC2=O)cc1 (configuration not stated) | -11.2 | / | 7.0% | 5.0% | -1.3
Cc1noc(C)c1CSCC(=O)Nc1cc(Cl)ccc1N1CCCCC1 | 65.7 | -2.7% | 11.2µM* | 7.0% | 2.9
COC(=O)c1cc2c(-c3ccccc3)cc3ccccn3c-2c1C(=O)OC | 21.6 | 13.6% | 7.94µM* | ? | 0.0
CNC(=S)N/N=C(\C)c1ccc(Cl)c(Cl)c1 | 14.0 | 9.1% | ? | ? | 2.1
Cc1ccccc1-c1noc(-c2cccnc2N2CCN(c3ccccc3)CC2)n1 | -15.8 | / | 11.2% | 2.2% | 0.0
C(=C\c1ccccc1)/CSc1nnc(-c2ccccn2)n1Cc1ccco1 | 18.8 | 15.3% | 3.98µM* | ? | 5.7
SMILES | TRPML1 blocker | GLP1R ag | GLP1R inv ag | HEK293 tox | TRPML1 agonist
O=C(Nc1ccc(F)cc1)C(NC1CCCCC1)c1ccccc1 (configuration not stated) | 23.2 | 8.1% | 7.94µM* | 19.1% | 0.7
C#C[C@@]1(OC(C)=O)CC[C@H]2[C@@H]3CCC4=CC(=O)CC[C@@H]4[C@H]3CC[C@@]21C | / | 3.5% | / | / | /
O=C1/C(=C/c2ccc(N3CCOCC3)o2)SC(=Nc2ccccc2)N1CCc1c[nH]c2ccccc12 | -4.9 | -52.7% | 1.12µM* | ? | 8.9
CCc1ccc(NC(=O)c2ccc3c(c2)N(Cc2ccc(C)cc2)CCS3)cc1 | -4.7 | / | -2.6% | 2.2% | -0.6
Cc1ccc(CN2C(=O)c3ccccc3Sc3ccc(C(=O)NCc4ccco4)cc32)cc1 | 68.4 | / | ? | 4.0% | 3.9
Cc1cc(C)nc(S/C=C/C(=O)c2ccccc2F)n1 | 1.1 | 2.5% | ? | 3.55µM* | 2.2
CC1CCN(CC(=O)Nc2ccc(N3CCCCCC3)cc2)CC1 | 13.0 | 23.4% | 2.82µM* | -27.1% | 0.7
Brc1ccc2c(c1)C(C1=NCCN1)c1ccccc1CS2 (configuration not stated) | 35.2 | -2.9% | 1.41µM* | -6.4% | 2.2
COC(=O)c1sccc1NC(=O)CSc1ccccc1NS(=O)(=O)c1ccc(Cl)cc1 | 3.7 | -0.2% | 10µM* | -16.3% | 0.6
COc1ccc(N)c2c1C(=O)c1ccccc1C2=O | -7.7 | 0.1% | 29.0% | 6.0%[1.53 µM] | 1.5
Cc1nn(Cc2ccc(Cl)cc2Cl)c(C)c1NC(=O)c1sc2ccccc2c1Cl | -5.8 | -10.1% | 3.1% | -0.1% | 0.2
CC(=O)N1CCCC(C(=O)c2ccc3c4c(cccc24)CC3)C1 (configuration not stated) | 23.4 | 5.4% | 18.4% | 2.6% | 0.4
COc1ccc2cc(C(=O)C3CCCN(Cc4cccc(C)n4)C3)ccc2c1 (configuration not stated) | -11.4 | 11.3% | 4.47µM* | 3.16µM* | 0.7
O=C(NCc1nc(-c2ccccc2)no1)c1cccs1 | 20.2 | 8.6% | 0.0% | 4.4% | -0.3
Cc1cc(S(=O)(=O)NCc2ccc(N3CCN(C)CC3)cc2)c(C)s1 | -1.6 | 0.2% | 2.24µM* | 16.2% | 0.1
CC(CCCN(C)C)C(Cc1ccccc1)c1ccccc1 (configuration not stated) | -11.7 | 3.5% | 11.2µM* | -7.7% | 1.0
